Assay results published in PubChem BioAssay (NCATS).
Inconclusive results are not listed. Unmarked numbers belong to inactive results. The call rests on the fitted dose curve; in most records, active means well fitted inhibition curve with a large enough effect; inconclusive means small, poorly fitted or top-dose-only effect; inactive means flat fitted curve, though single readings scatter.

assay: P-glycoprotein substrates identified in KB-8-5-11 adenocarcinoma cell line, qHTS therapeutic library screen (AID 1346987); conditions: KB-8-5-11 (P-gp overexpressing) viability, CellTiter-Glo, 72 h; series mostly up to 44.5 µM; activity change, negative = cytotoxicity: at the top concentration; further: nearly all actives have a fitted effect of over 65% in size
How it was run: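 In this qHTS, P-gp-rich KB-8-5-11 cells received library compounds across a concentration range. Viability was quantified by luminescence after 72 h at 37 degree C.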
On the % scale 0 is the no-effect control and ±100 the full control effect.

SMILES	activity change, negative = cytotoxicity
O=C(O)[C@@H](O)[C@H](O)[C@H](O)[C@@H](O)C(=O)O (tested in a mixture with another compound)	8.11%
Cc1c(N)nc(C(CC(N)=O)NCC(N)C(N)=O)nc1C(=O)NC(C(=O)NC(C)C(O)C(C)C(=O)NC(C(=O)NCCc1nc(-c2nc(C(=O)NCCCN[C@@H](C)c3ccccc3)cs2)cs1)C(C)O)C(O[C@@H]1O[C@@H](CO)[C@@H](O)[C@H](O)[C@@H]1O[C@H]1O[C@H](CO)[C@@H](O)[C@H](OC(N)=O)[C@@H]1O)c1cnc[nH]1 (stereo partly specified)	-17.4%
O=P(O)(O)OC(Cn1cncn1)(Cn1cncn1)c1ccc(F)cc1F	9.23%
CCCCCCCCCCCCCCCC(=O)OC[C@H](O)[C@H]1OC(=O)C(O)=C1O	16.9%
NC(=O)C[C@@H](N)C(=O)O	-9.74%
OC(CN1CCCCC1)c1cc(-c2ccccc2)on1 (stereo unspecified)	-8.56%
